# Screening results from PubChem.
# Only a selection was taken, and hits are over-represented in it overall.
# HTT cytoprotect: qHTS Multiplex Assay to Identify Dual Action Probes in a Cell Model of Huntington: Cytoprotection (ATP); Potency, µM (highest dose often 56.4 µM), without a hit: cytoprotection (ATP increase), actives largely listed as activators; 230,000 tested, 0.14% active; PC12 HTT-Q103 induced, cytoprotection, ATP luminescence, 40 h; AID 1471, 2008; further: potency means the concentration at half of the fitted maximal effect; % of control where 0% means no effect; nearly all actives have a fitted effect of over 45% in size
#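 ATP quantification (ATPlite) reports survival of PC12 cells in which tebufenozide, 100 nM final, switches on Htt exon 1 with 103 glutamines linked to GFP; compounds are titrated.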
# PNC assembly inh: High Content Assay for Compounds that inhibit the Assembly of the Perinucleolar Compartment; PC3M PTB-GFP, PNC prevalence imaging, 16 h; hits give low values; activity change (PNC), negative = inhibition, % at 10 µM; 140,000 tested, 3.1% active;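 active means readout at or below -70, meaning at least 70% loss of cells showing the perinucleolar compartment, a nuclear body marking cancer cells; inconclusive means readout between -30 and a set limit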;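 further: plate controls were DMSO wells for no effect and camptothecin positive control wells for full effect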
#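 Read-out is percentage of cells bearing a perinucleolar compartment, from automated 20x imaging of fixed, Hoechst-stained PC3M PTB-GFP cells. Cells were seeded 4 h, then exposed 16 h to compound (23 nl of library stock) in duplicate plates.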
# HttQ103 aggreg: qHTS Multiplex Assay to Identify Dual Action Probes in a Cell Model of Huntington: Aggregate Formation (GFP); PC12 HttQ103-GFP aggregates, Acumen cytometry, 40 h; Potency, µM (titrated, usually from 46.1 µM), for inactives: at the highest dose activity change, negative = inhibition, actives largely listed as inhibitors; 220,000 tested, 1.1% active; AID 1688, 2009; further: potency means the concentration at half of the fitted maximal effect; on the % scale 0 is the no-effect control and ±100 the full control effect; nearly all actives have a fitted effect of over 60% in size
#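 Ecdysone-promoter PC12 model expressing HTT exon 1 Q103 fused to GFP, induced by tebufenozide at 100 nM final. Compounds titrated; aggregates sized 1–25 µm scored on a 488 nm laser cytometer.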
# * = called active by the depositor; ? = inconclusive; . = no result shown; [ ] = another dose, or the depositor's remark. Unless noted, the call rests on the fitted dose curve; in most records, active means well fitted curve in the direction sought with a large enough effect; inconclusive means small, poorly fitted or top-dose-only effect, or another doubt; inactive means no such curve, though single readings can be large; an effect the other way counts as inactive or inconclusive.
SMILES,HTT cytoprotect,PNC assembly inh,HttQ103 aggreg
COc1ccc(N/C=C2/CCCCC2=O)cc1,20µM*,31,6%
COc1ccc(-c2nn(-c3ccccc3)cc2/C=N/NC(=O)c2ccc3c(c2)OCO3)cc1,9%,-24,?
C/C(=N\NC(=O)c1ccc(Cl)c(S(=O)(=O)Nc2ccccc2Cl)c1)c1ccncc1,19%[10 µM],-83*,-11%
CCOC(=O)CCCOC(=O)c1ccc(S(=O)(=O)N(C)C)cc1,23%[10 µM],-100*,-2%
OC(COC(c1ccc(Cl)cc1)c1ccc(Cl)cc1)CN1CCN(c2ccccn2)CC1 (configuration not stated),17%[10 µM],20,32µM*
Cc1cccc(NC(=S)N(CCN(C)C)Cc2cc3cccc(C)c3[nH]c2=O)c1,15%[10 µM],-100*,2%
CCc1ccc(Cn2nnc(C(=O)NCc3ccccc3OC)c2N)cc1,-23%,9,14%
CCSC(C)CC1C/C(=N/O)c2c(CC)noc2C1 (configuration not stated),14%,-86*,-14%
O=C(CSc1nnc(CCc2ccccc2)n1-c1ccc(Cl)cc1)NCc1ccccc1,-11%,-17,-11%
CN(CCS(=O)(=O)c1ccc(Cl)cc1)Cc1cccnc1,9%[10 µM],.,-5%[9.22 µM]
Cc1c(C(=O)N2CCN(Cc3ccccc3)CC2)sc2ncnc(N3CCOCC3)c12,6%[10 µM],40,-5%
O=C(CCC(NC(=O)OCc1ccccc1)C(=O)OCc1ccccc1)NCC(=O)OCc1ccccc1 (configuration not stated),-10%[1.9 µM],-3,10%
COc1cccc(C(=O)Nc2c(F)cccc2F)c1,14%[10 µM],.,-15%[9.22 µM]
Cc1ccc(C2CC2C(=O)NNC(=S)Nc2ccc(Cl)cc2)cc1 (configuration not stated),21%[10 µM],-97*,-10%
CCOC(=O)C1=C(CS(=O)(=O)c2ccccc2)NC(=O)NC1c1ccc(OC)c(OC)c1 (configuration not stated),-4%[10 µM],.,-2%[9.22 µM]
COC(=O)/C(=C1/Oc2cc(C)oc(=O)c2S1)C(F)(F)F,-80%[10 µM],-100*,?
CC(OC(=O)C1=Cc2ccccc2OC1)C(=O)NCc1ccco1 (configuration not stated),6%,.,-3%
O=C(O)CC1S/C(=N/N=C2CCCCC2)N(c2ccccc2)C1=O (configuration not stated),.,-10,8%
COc1ccccc1NC(=O)CSc1nnc(-c2ccncc2)o1,10%[10 µM],24,5%
COc1cc(/C=c2\s/c(=C(/C#N)C(=O)N3CCCC3)n(-c3ccccc3)c2=O)ccc1O,-10%[10 µM],?,10%
Cc1ccnc(N2C(=O)c3cccc4c([N+](=O)[O-])ccc(c34)C2=O)c1,-2%[10 µM],28,18µM*
COc1ccc(C2/C=C\CN(S(=O)(=O)/C=C/c3ccccc3)[C@H](Cc3ccccc3)C(=O)N2Cc2ccc(F)cc2)cc1 (some centres not stated),-4%[10 µM],.,30%[9.22 µM]
COc1ccc(Nc2nc(C(=O)N(CCO)Cc3ccccc3)cs2)cc1,18%[10 µM],.,4%[9.22 µM]
CCN(CC)CCNS(=O)(=O)c1ccc(Cl)cc1,-16%,?,2%
COc1cccc(N/C(SCc2ccccc2Cl)=C(/C#N)C(=O)NCc2cccs2)c1,-14%[10 µM],-125*,21%
SMILES,HTT cytoprotect,PNC assembly inh,HttQ103 aggreg
O=C1OCCC1Sc1nnnn1-c1ccc(Cl)cc1 (configuration not stated),-2%[10 µM],.,-15%[9.22 µM]
CCCCC(=O)Nc1nc(C)c(-c2csc(Nc3ccccc3OC)n2)s1,-43%,?,?
Cc1cc(C(=O)CSCCCn2c(=O)[nH]c3ccccc32)c(C)n1C,-2%[10 µM],-11,27%
O=c1cc(-c2cccc(F)c2)[nH]c2ccc(Cl)cc12,-219%[96.6 µM],.,.
O=C(CCc1ccccc1)Nc1cc2c(cc1Cl)OCCO2,.,-109*,10%
CCn1cc(C(=O)NCCC2=CCCCC2)c(=O)c2cc(S(=O)(=O)N(C)C)ccc21,-18%[10 µM],?,?
CCOC(=O)N1CCN(S(=O)(=O)c2cccs2)CC1,-17%[0.074 µM],47,0%
CCCNC(=O)c1ccc2c(c1)CCN2S(C)(=O)=O,-28%,.,29%
Cc1ccc(-c2nn(-c3ccccc3)cc2/C=N/NC(=O)CSc2nnc(C)n2-c2ccccc2)cc1,-39%,49,?
Cc1ccc(S(=O)(=O)NCc2ccncc2)c(C)c1C,-22%[10 µM],.,-7%[9.22 µM]
Cc1sc(NC(=O)Cc2ccc3c(c2)OCO3)nc1-c1ccc2c(c1)CCN2C(=O)c1cccc(F)c1,19%[10 µM],-119*,33%
COc1cccc(OCC(O)CN2CCN(c3ccccn3)CC2)c1 (configuration not stated),8%[10 µM],47,14%
Cc1ccc(C(=O)CSc2ncnc3sc4c(c23)CCC(C)C4)cc1 (configuration not stated),23%[10 µM],-119*,-8%
Cc1ccc(OCC(=O)N2CCN(S(=O)(=O)c3ccccc3[N+](=O)[O-])CC2)cc1,-17%,.,16%
CN(C)/C=C/C(=O)c1ccc(Oc2ccccc2)cc1,-9%[10 µM],.,2%
COc1ccc(-c2cc3ccc(OCc4nn[nH]n4)cc3oc2=O)cc1OC,-24%,14,-6%
S=c1[nH]nc(-c2ccc(Cl)cc2)n1-c1cccnc1,-11%[10 µM],.,-13%[9.22 µM]
O=C(/C=N/O)NCc1cccnc1,-15%[10 µM],?,9%
COc1ccc(CCNC(=O)CCNS(=O)(=O)c2cccc(Cl)c2)cc1OC,-33%,.,2%
CCOC(=O)N1CCN(C(=O)c2ccc3c(c2)sc2nc(-c4ccc(OC)cc4)cn23)CC1,-14%[10 µM],18,-8%
CC(C)(C)c1cc2c(O)c(c1)Cc1cc(C(C)(C)C)cc(c1O)Cc1cc(C(C)(C)C)cc(c1O)Cc1cc(C(C)(C)C)cc(c1O)Cc1cc(C(C)(C)C)cc(c1O)Cc1cc(C(C)(C)C)cc(c1O)Cc1cc(C(C)(C)C)cc(c1O)Cc1cc(C(C)(C)C)cc(c1O)C2,-8%[10 µM],.,.
Cc1ccccc1C(=O)N1CCc2cc(-c3nc(NC(=O)Cc4ccc5c(c4)OCO5)sc3C)ccc21,-4%[10 µM],-9,-18%
C=CCNc1nc(-c2sc(NC(=O)CC)nc2C)cs1,-19%[10 µM],124,?
CCCCCCCn1c(=N)n(CC(O)c2ccco2)c2ccccc21 (configuration not stated),25%[10 µM],.,-5%[9.22 µM]
COc1ccccc1-c1cc(C(=O)N/N=C/C=C/c2ccccc2[N+](=O)[O-])c2ccccc2n1,-7%,0,-10%
SMILES,HTT cytoprotect,PNC assembly inh,HttQ103 aggreg
Cc1cc(C)nc(N/N=C/C=C/c2ccccc2)n1,.,-104*,-22%
CCc1nc2ccccc2c(=O)n1NC(=O)c1c(O)c2cccc3c2n(c1=O)CCC3,-9%[10 µM],-83*,3%
COc1ccc(Cl)cc1NC(=O)CN(C)CC(=O)Nc1ccccc1N1CCOCC1,-97%,.,-12%
Cc1ccc(S(=O)(=O)N2CCN(c3ccc([N+](=O)[O-])c(NCCN4CCOCC4)c3)CC2)cc1,5%[10 µM],-83*,-1%
O=C(NC1CCS(=O)(=O)C1)c1ccc(S(=O)(=O)NCC2CCCO2)cc1 (configuration not stated),-11%[0.074 µM],23,-12%
N#C/C(=C\c1cc([N+](=O)[O-])ccc1Cl)C(N)=O,1.3µM*,.,6%
Cc1cc(NC(=O)CSc2nnc3c(C)cc4c(C)ccc(C)c4n23)no1,-10%,-14,13%
COC(=O)c1ccc(NC(=O)CN(C)S(=O)(=O)c2ccc(OC)c(C)c2)cc1,4%[10 µM],?,1.3µM*
Cc1ccc2c(c1)CCCN2C(=O)Nc1ccc2c(c1)OCO2,-16%,19,4%
COc1ccc(CC(=O)Nc2cc(=O)n(C)c(=O)n2C)cc1OC,-15%,.,?
Cn1c(SCC(=O)NC2CCCCC2)nnc1-c1cc2cc(Cl)ccc2o1,14%,8,0%[9.22 µM]
COc1ccc(-c2noc(-c3ccccc3F)n2)cc1,-18%,5,-10%
O=C(CNC(=O)c1ccc(S(=O)(=O)N2CCCC2)cc1)N/N=C/c1ccc(Cl)cc1,-9%[10 µM],-6,-1%
Cc1cc(C)n(-c2ccc(OCC(=O)O)nn2)n1,8%,-115*,-1%
Cc1ccc(-c2nnc(SCC(=O)NC3CCCc4ccccc43)n2N)cc1 (configuration not stated),.,?,-10%
